This is one part of the list. Records with an inconclusive call do not appear. Calls of active or inactive are those of the source. Calls come from the whole dose curve.

Sequence of Vitamin D3 receptor (Homo sapiens) (P11473 whole entry, looked up, the tested form may be a part): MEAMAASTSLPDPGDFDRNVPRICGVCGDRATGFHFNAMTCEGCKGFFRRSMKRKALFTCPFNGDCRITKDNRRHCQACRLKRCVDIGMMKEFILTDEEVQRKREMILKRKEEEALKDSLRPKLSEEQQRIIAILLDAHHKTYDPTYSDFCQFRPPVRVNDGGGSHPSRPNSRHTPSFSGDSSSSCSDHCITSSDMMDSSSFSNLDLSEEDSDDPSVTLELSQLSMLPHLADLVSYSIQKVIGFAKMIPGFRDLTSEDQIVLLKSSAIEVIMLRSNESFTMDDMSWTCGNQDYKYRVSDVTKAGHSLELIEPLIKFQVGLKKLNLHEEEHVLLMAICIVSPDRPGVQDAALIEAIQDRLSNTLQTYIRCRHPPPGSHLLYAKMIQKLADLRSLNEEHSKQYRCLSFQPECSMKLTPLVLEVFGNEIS

For the experiment, the target named is Vitamin D3 receptor (Homo sapiens) (UniProt P11473). Kind of experiment: Vitamin D Receptor Selectivity Assay for Inhibitors of the Interaction of Thyroid Hormone Receptor and Steroid Receptor Coregulator 2. The following applies: VDR LBD/SRC2-3 peptide, fluorescence polarization, 3 h. An excerpt:
NIH Molecular Libraries Probe Production Network [MLPCN] NIH Chemical Genomics Center [NCGC] MLPCN Grant: DK058080 Assay Provider: R. Kip Guy, St. Jude Children's Research Hospital NCGC Assay Overview: Thyroid receptor (TR) regulates many homeostatic processes including basal metabolism, cardiovascular function, body weight, and lipid trafficking. TR modulators are potential therapeutics for obesity and hyperlipidemias but current thyroid analogs have undesirable side effects, particularly cardiac stimulation. This secondary assay characterized compounds identified in the qHTS for Inhibitors of the Interaction of Thyroid Hormone Receptor and Steroid Receptor Coregulator 2 (PubChem AID 1485) for selectivity against the vitamin D receptor (VDR). […] Small molecule inhibitors that block the interaction of VDR and SRC2-3 are detected by a decrease in fluorescence polarization. […] Quantification of the vitamin D receptor-coregulator interaction. […]
NCGC Assay Protocol Summary: Twenty uL/well 1 uM VDR and 5 nM Alexa Fluor 647 SRC2-3 peptide in buffer (25 mM PIPES, pH 6.75, 50 mM NaCl, 0.01% NP-40, 6 uM LG190178, and 4% DMSO) was dispensed into black solid 384-well plates (Costar 3710) using a Biomek FX (Beckman Coulter) liquid handling system. […] The plates were read by an Envision (Perkin Elmer) to detect fluorescence polarization of Alexa Fluor 647 (620 nm excitation and 688 nm emission).
(In general: Fluorescence polarisation rises when a labelled molecule tumbles more slowly, as on binding a larger partner.)
With `O=C(COC(=O)c1cccc([N+](=O)[O-])c1)NC1C2CC3CC(C2)CC1C3` (stereo unspecified), the result was inactive.
